Screening data (PubChem)
TDP1 cell noCPT – qHTS for Inhibitors of human tyrosyl-DNA phosphodiesterase 1 (TDP1): qHTS in cells in absence of CPT; 15% of 420,000 active; AID 686978, 2013; DT40 Tdp1-/- hTDP1 cells, no CPT, ATP luminescence, 48 h; Potency, µM (doses to about 46.2 µM), inactives show top-dose activity change, negative = growth inhibition, hits mostly inhibitors; also: potency is read from the fitted curve at half-maximal effect; % is scaled to controls: 0 for no effect and ±100 for the full control effect; nearly all actives have a fitted effect of over 55% in size
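Seeded 400 DT40-hTDP1 cells/well (vehicle DMSO, no 20 nM CPT); pinned compounds; ≥48 hr at 37 °C; CellTiter-Glo luminescence as viability measure.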
HepG2 tox – counter-screen for TGF-b inhibitors: cytotoxicity in HepG2 cells; HepG2 CAGA-GFP viability, ATP luminescence, 18 h; Potency, µM (titrated, usually from 46.1 µM), inactives show top-dose activity change, negative = cytotoxicity, usual class: cytotoxic; 0.76% of 410,000 active; also: potency is read from the fitted curve at half-maximal effect
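HepG2 CAGA-GFP cells (1000/well, DMEM with 1% FBS) received compound, then TGF-beta at 500 pg/mL final, and were incubated 18 hours at 37 degrees C. Viability was read by CellTiter-Glo luminescence. Media-only wells were set as complete cell-killing and DMSO as no toxicity.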
IL-1B inflam inh – inflammasome signaling inhibition, IL-1 beta readout; THP-1 LPS/ATP IL-1B secretion, AlphaLISA, 16 h; active compounds read low; activity change, % at 57.5 µM; 4.7% of 360,000 active; in the data active = activity change below about -50%; inconclusive = mostly about -30% to -49%; also: % is scaled to controls: 0 for no effect and ±100 for the full control effect
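Secreted IL-1B measured by AlphaLISA bead assay after 16 h compound exposure of THP-1 cells; compounds (final up to 57.5 uM) added 1 h before LPS (250 ng/mL) and ATP (1.25 mM) stimulation; lower signal means less secretion.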
TDP1 cell CPT – growth inhibition of DT40 Tdp1-/-;hTDP1 cells with camptothecin (screen for TDP1 inhibitors) | Potency, µM (titrated, usually from 46.2 µM), inactives show at the highest dose activity change, negative = growth inhibition, hits mostly inhibitors | 12% of 420,000 active | chicken DT40 Tdp1-/-;hTDP1 cells + 20 nM CPT, ATP luminescence, 48 h | AID 686979; also: potency is read from the fitted curve at half-maximal effect; % is scaled to controls: 0 for no effect and ±100 for the full control effect; nearly all actives have a fitted effect of over 55% in size
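Chicken DT40 Tdp1-/- cells stably complemented with human TDP1 were seeded at 400 cells/well in medium containing 20 nM camptothecin, exposed to pin-transferred compounds, and grown at 37 °C for at least 48 hr. Viability was read as ATP luminescence.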
TGFb inhibitor – blocks TGF-b signaling; HepG2 CAGA-GFP TGF-b/SMAD3 reporter, GFP fluorescence, 18 h; TGF-beta stimulated, 500 pg/mL final; Potency, µM (series often up to 46.1 µM), for inactives: at the highest dose activity, negative = inhibition, actives largely listed as inhibitors; 1.2% of 410,000 active; also: potency is read from the fitted curve at half-maximal effect; % is scaled to controls: 0 for no effect and ±100 for the full control effect; nearly all actives have a fitted effect of over 65% in size
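HEPG2 CAGA-GFP, 1000 cells/well; 2 h settle, 37 C; cpd via pin tool; TGF-b 500 pg/mL final; 18 h, 37 C; GFP imaging ex488/em500-530; %Activity normalised to -TGF-b and +DMSO controls; CRC fit, curve class.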
TDP1 block – TDP1 (human) enzyme inhibition. Potency, µM (titrated, usually from 130 µM), inactives show top-dose activity change, negative = inhibition, hits mostly inhibitors. AID 485290. recombinant TDP1, AlphaScreen DNA substrate cleavage. 0.28% of 350,000 active. Q9NUW8; also: potency is read from the fitted curve at half-maximal effect; % is scaled to controls: 0 for no effect and ±100 for the full control effect; nearly all actives have a fitted effect of over 40% in size
Target sequence (Q9NUW8 whole entry, looked up): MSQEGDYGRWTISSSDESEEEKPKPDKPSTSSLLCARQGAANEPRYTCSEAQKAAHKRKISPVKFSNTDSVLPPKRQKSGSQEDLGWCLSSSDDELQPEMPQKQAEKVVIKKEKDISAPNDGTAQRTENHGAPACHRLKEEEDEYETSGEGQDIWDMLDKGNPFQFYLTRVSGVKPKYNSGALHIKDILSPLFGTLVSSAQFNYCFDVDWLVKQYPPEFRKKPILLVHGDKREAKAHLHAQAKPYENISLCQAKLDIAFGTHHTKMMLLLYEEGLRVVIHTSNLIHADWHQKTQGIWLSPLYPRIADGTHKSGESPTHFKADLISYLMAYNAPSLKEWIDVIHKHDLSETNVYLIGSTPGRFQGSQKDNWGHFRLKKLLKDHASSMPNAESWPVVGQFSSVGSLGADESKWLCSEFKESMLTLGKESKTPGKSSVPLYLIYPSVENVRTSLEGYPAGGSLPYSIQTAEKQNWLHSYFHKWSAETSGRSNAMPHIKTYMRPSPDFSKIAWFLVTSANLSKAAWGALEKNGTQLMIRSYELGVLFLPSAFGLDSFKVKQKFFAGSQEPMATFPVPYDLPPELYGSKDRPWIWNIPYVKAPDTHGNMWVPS
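Compounds were preincubated with Tdp1 (1 nM final) for 15 min at room temperature before substrate (15 nM final) started a 5 min reaction; beads (10 ug/ml final) were then added for 10 min before AlphaScreen detection.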
* marks the source's active call; other numbers are inactive results; ? = inconclusive; . = no result given; [ ] = dose if it differs, or a comment. The list is not random: actives were taken first. Their share in the collection is about 18%. Unless noted, calls follow the shape of the dose curve; as a rule, active = well fitted curve in the direction sought with a large enough effect; inconclusive = small, poorly fitted or top-dose-only effect, or another doubt; inactive = no such curve, though single readings can be large; an effect the other way counts as inactive or inconclusive.

SMILES | TDP1 cell noCPT | HepG2 tox | IL-1B inflam inh | TDP1 cell CPT | TGFb inhibitor | TDP1 block
COc1ccc(C(=O)Nc2ccc3nc4c(c(Nc5ccccc5OC)c3c2)CCCC4)c(OC)c1 | 3.26µM* | -19.4% | . | 3.66µM* | -22.4% | 11.8%
c1coc(CSSCc2ccco2)c1 | ? | -27.1% | 27.5 | ? | ? | 0.0%[56.1 µM]
C=CCSc1nc(=O)n2ccc(C)cc2n1 | ? | -119.7% | 1.0 | -17.3% | -10.5% | -2.5%
Cc1ccccc1CNC(=O)C1CCCN(c2nnc(C)c3c(C)n(-c4ccccc4)nc23)C1 (configuration not stated) | 18.4µM* | -15.9% | ? | 23.1µM* | -5.5% | 79.4µM*
C[C@H]1CCC(=O)N([C@H](CSc2ccc(Br)cc2)Cc2ccccc2)CC1 | 29.1µM* | 2.6% | ? | 18.4µM* | 8.1% | 2.1%
Cc1ccc(NS(=O)(=O)c2cc(C(=O)NCCSc3ccc(C)cc3)ccc2C)cc1 | ? | -8.8% | -52.9* | ? | ? | 7.5%
O=c1[nH]nc(Cc2ncc(C(F)(F)F)cc2Cl)c2ccccc12 | 16.4µM* | -0.1% | 52.7 | ? | 0.5% | .
COc1ccc(CCNC(=O)CN(c2cc(C)cc(C)c2)S(=O)(=O)c2c(C)noc2C)cc1OC | 18.4µM* | -21.2% | -3.6 | ? | -1.4% | 2.0%
Cc1ccc(C(=O)C2CCN(C(=S)NCCCOC(C)C)CC2)cc1 | ? | -16.9% | 7.6 | ? | -19.8% | .
C=CCn1c(=S)[nH]c2cc(C(=O)N3CCN(c4ccccc4OC)CC3)ccc2c1=O | ? | -14.4% | 2.8 | ? | ? | 0.5%[56.1 µM]
COc1ccc(C2=NS(=O)(=O)N(C)C(C(=O)NCc3cccs3)=C2)cc1OC | ? | -14.6% | -0.8 | 14.6µM* | -0.9% | .
Cc1ccccc1-n1nnnc1Sc1nnnn1-c1ccccc1 | 8.2µM* | -34.7% | -115.7* | 11.6µM* | ? | 3.0%
COc1ccc2c(c1)OC(=O)CC2c1ccccc1OC (configuration not stated) | 0.7% | -10.6% | 22.4 | -23.3% | -1.7% | -3.4%[56.1 µM]
O=C(COc1ccc(Cl)cc1Cl)NC(=S)N1CCCc2ccccc21 | 20.6µM* | -26.1% | -12.1 | ? | ? | -7.5%
COc1ccc(NC(=O)c2cc(C3CCCCN3C(=O)c3ccc(Cl)cc3)on2)c(C)c1 (configuration not stated) | ? | -15.7% | -16.1 | ? | -4.5% | .
O=C(CCc1ccccc1)N1CCc2c([nH]c3ccccc23)C1c1ccc(Cl)cc1 (configuration not stated) | 25.9µM* | -31.3% | . | 16.4µM* | -14.9% | 0.0%
CCc1noc(C)c1C(=O)Nc1nc(-c2ccc(OC)cc2)cs1 | 13µM* | 0.1% | 32.2 | ? | -15.7% | .
O=C(COC(=O)/C=C/c1ccccc1Cl)NC1CC1 | -2.6% | -7.1% | 0.0 | -2.6% | -21.2% | .
OC[C@H]1OC(O)[C@H](O)[C@@H](O)[C@@H]1O (some centres not stated) | . | . | . | . | . | 4.9%
COc1ccc(-c2cc(C(=O)N3CCCC3)c3ccccc3n2)cc1OC | -12.5% | -1.3% | -28.3 | -24.1% | 0.2% | 2.8%
COc1ccc(NC(=O)C2CCCN(c3nn4c(=O)cc(C)nc4s3)C2)c(OC)c1 (configuration not stated) | 9.2% | 1.7% | -2.9 | -17.0% | 4.8% | 6.0%
O=C(Nc1ccccc1)c1cccnc1NCCc1ccccc1 | 16.4µM* | -5.0% | -8.4 | ? | 14.6% | .
CCOC(=O)CN1C(c2ccc(O)cc2)Nc2ccc(Br)cc2C1c1ccccc1 (configuration not stated) | ? | -95.8% | -101.5* | 14.6µM* | ? | 5.3%
CCOC(=O)c1ccc(NC(=O)CCc2c(C)nc3c(c(C)nn3C(C)(C)C)c2C)cc1 | 18.4µM* | -17.9% | . | 16.4µM* | ? | 0.0%
Cc1ccc(Cn2c(=O)c3ccccc3n3nc(C)cc23)cc1 | -5.9% | -33.3% | 16.0 | -12.2% | 0.6% | 2.7%
SMILES | TDP1 cell noCPT | HepG2 tox | IL-1B inflam inh | TDP1 cell CPT | TGFb inhibitor | TDP1 block
CCOC(=O)N1CCN(C(=O)CSC2=NS(=O)(=O)c3ccccc3N2)CC1 | -8.5% | 11.3% | -4.0 | 8.0% | 19.0% | -0.2%
CC(=O)N1c2c(cc(Br)cc2S(=O)(=O)NCc2cccnc2)CC1C (configuration not stated) | -21.4% | -39.9% | 26.5 | 0.5% | 0.0% | 0.0%
CCCCn1c(N)c(N(C)C(=O)c2cc3c(F)cccc3s2)c(=O)[nH]c1=O | 6.6% | 3.0% | 17.7 | 1.6% | -28.5% | -1.9%
O=C(O)CC1NC(=S)N(Cc2ccccc2)C1=O (configuration not stated) | 18.4µM* | -9.3% | 4.4 | 20.6µM* | 3.3% | .
COc1ccccc1-c1cnc(C(O)c2ccc(F)c(C)c2)[nH]1 (configuration not stated) | -29.5% | 3.6% | 19.1 | ? | 8.0% | .
CCOC(=O)c1c(NC(=O)c2cc(-c3ccccc3)on2)sc2c1CCCC2 | 3.0% | 1.7% | . | -13.7% | 2.9% | 0.0%
CC(=O)Nc1ccc(NC(=O)c2cccc3ccccc23)cc1 | -9.1% | 1.4% | 5.7 | 4.4% | 15.1% | .
O=C(CCN1C(=O)/C(=C\c2ccccc2)SC1=S)NNC(=O)c1ccccc1O | 25.9µM* | -8.6% | 38.1 | 20.6µM* | 15.4% | -2.4%
O=C(CN1C(=O)S/C(=C\c2ccc(O)cc2)C1=O)c1ccccc1 | ? | -14.2% | -77.0* | ? | -27.2% | .
Clc1ccc(-c2nc3n(n2)Cc2ccccc2-3)cc1 | -16.6% | -35.9% | 12.5 | -15.2% | 1.6% | -7.7%
Cc1cc(Br)cn2c(Cc3cccc(F)c3)c(-c3ccc(Cl)cc3)nc12 | ? | -32.0% | 48.3 | ? | ? | .
Cc1ccc(CCNC(=O)NCc2noc3ccc(C)cc23)cc1 | ? | -2.0% | . | 1.2% | -2.7% | -5.1%
Cc1cc(Nc2ccccc2)n(-c2ccccc2)n1 | ? | -0.1% | 19.2 | -17.6% | -12.4% | 5.5%
C=CCn1c(=O)[nH]c2cc(C(=O)N3CCN(c4cc(C)ccc4C)CC3)ccc2c1=O | ? | -64.7% | 17.5 | ? | -18.0% | 5.9%
CCOc1ccc2oc(C(=O)Nc3ccc(N4CCOCC4)cc3)c(C)c2c1 | ? | 8.9% | 29.6 | -3.0% | -3.9% | 5.1%
COc1cc(CN(C)CC2CCCN(CCc3ccccc3F)C2)cc(Cl)c1OC (configuration not stated) | 25.9µM* | -45.8% | -83.8* | ? | -17.8% | -14.5%
